# In PubChem BioAssay (NCI):
# This is part of a sample that, as a whole, favours compounds with a hit. Of some 83,000 tested, about 20% had one in any assay.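 96-well plates, one dose, 48 hours. Percent growth reported; active if below 10.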 Unmarked numbers belong to inactive results. Calls of active or inactive are those of the source.
# Experiments:
# Experiment in all cases: NCI-60 one-dose screen, 48 h (100 = growth as untreated, 0 = no growth, -100 = all killed)
# Settings in all cases: 10 µM unless noted
# [1] = system: NCI-H23 lung
# [2] = system: NCI-H226 lung
# [3] = system: NCI-H322M lung
# [4] = system: HOP-62 NSCLC
# [5] = system: NCI-H460 lung
# [6] = system: HOP-92 NSCLC
# [7] = system: NCI-H522 lung
# [8] = system: A549/ATCC NSCLC
# [9] = system: 786-0 renal
# [10] = system: COLO 205 colon
# [11] = system: DU-145 prostate
# [12] = system: K-562 leukemia
# [13] = system: MALME-3M melanoma
# [14] = system: MDA-MB-231 breast
# [15] = system: RXF 393 renal
# [16] = system: SF-268 CNS
# [17] = system: SF-295 CNS
# [18] = system: SF-539 CNS
# [19] = system: UACC-257 melanoma
# [20] = system: M14 melanoma
SMILES,growth [1] [%],growth [2] [%],growth [3] [%],growth [4] [%],growth [5] [%],growth [6] [%],growth [7],growth [8] [%],growth [9] [%],growth [10] [%],growth [11] [%],growth [12],growth [13] [%],growth [14] [%],growth [15] [%],growth [16] [%],growth [17] [%],growth [18] [%],growth [19] [%],growth [20] [%]
Cc1nc2ncccc2nc1Nc1ccc(S(=O)(=O)Nc2cncs2)cc1,85,92.5,101,94,97.1,65.4,103%,103,96.3,98.9,107,109%,103,84,112,98.2,107,106,101,99.6
N#Cc1c(-c2ccccc2)cc(-c2ccccc2)n(CC(=O)NO)c1=O,53.1,38.9,81.2,71.2,83,32,-70.9% (active),54.4,63.7,58.6,61,6.26% (active),66,42.8,27.9,52.5,63.5,63.9,67.5,64.8
N#C/C(=C1C=C/C(=N/O)C(Cl)=C/1)c1ccc(Cl)cc1,104,71.5,118,45.7,78.3,70.5,67.7%,88.8,63.5,99.8,35.5,42.6%,112,61.4,81.9,54.5,141,18.8,76.2,85.1
Cc1ccc(S(=O)(=O)n2cc(C(=O)C(=O)N3CCOCC3)c3ccccc32)cc1,79.4,82.4,99.2,84.7,113,26.6,75.2%,114,92.4,112,109,86.9%,91,80.2,110,97,94.1,91.2,98.4,91.4
CC(=O)Nc1scc[n+]1Cc1ccccc1,88,106,131,105,112,99.2,103%,104,102,111,118,99.1%,130,115,98.3,110,105,104,107,98.5
CCOC(=O)C1C(=O)C=C(c2ccc(OC)cc2)CC1c1sc(N(C)Cc2ccccc2)nc1Cl (stereo not given),77.7,82.6,76.1,81.6,82.8,29.8,68.7%,82,84.6,108,91.5,68.4%,93.4,68.3,93.9,74.4,83.6,84.7,91.2,87.6
Cc1cc(N/N=C/c2nc(-c3ccc(Br)cc3)oc2C)c2cc(Cl)ccc2n1,101,84.7,91.9,107,12.8,72,76.5%,65.5,34.1,104,60.7,-17.6% (active),55.6,67.2,85.5,80,101,98.5,95.6,40.8
